Screens: PubChem, several laboratories
In the library only some 28% were active in any assay of this set; here they are far more common.
CYP2C9 act – increases human cytochrome P450 2C9 activity. P11712. recombinant CYP2C9, luciferin-H conversion, luminescence; active compounds read high; factor 1 = untreated enzyme, 0 = blocked. activation factor at 5 µM. 96,000 tested, 1.4% active. AID 1024;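 active means activation factor of 2 or more for CYP2C9 at a 5 µM dose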
CYP2C19 activ – activators of human cytochrome P450 2C19. P33261. recombinant CYP2C19, luciferin-H EGE luminescence; active compounds read high; 0 = fully inhibited enzyme, 1 = untreated enzyme. activation factor at 5 µM. 96,000 tested, under 10 active;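 active means activation factor of at least 2 at 5 µM in the primary screen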
Target sequence (P33261 whole entry, looked up): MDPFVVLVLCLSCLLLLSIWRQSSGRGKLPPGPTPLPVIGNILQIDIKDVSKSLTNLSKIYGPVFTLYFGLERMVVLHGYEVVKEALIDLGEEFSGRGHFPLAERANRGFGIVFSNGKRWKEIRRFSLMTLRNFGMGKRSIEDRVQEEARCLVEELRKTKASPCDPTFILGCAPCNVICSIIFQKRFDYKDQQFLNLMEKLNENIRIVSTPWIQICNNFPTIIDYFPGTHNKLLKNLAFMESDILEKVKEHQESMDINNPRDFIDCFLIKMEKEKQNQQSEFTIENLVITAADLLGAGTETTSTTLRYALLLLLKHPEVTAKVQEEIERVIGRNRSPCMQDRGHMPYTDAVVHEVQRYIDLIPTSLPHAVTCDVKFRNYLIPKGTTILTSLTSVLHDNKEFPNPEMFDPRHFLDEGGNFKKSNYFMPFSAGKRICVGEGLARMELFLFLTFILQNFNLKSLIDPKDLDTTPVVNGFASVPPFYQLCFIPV
CYP2C19 inh – blocks human cytochrome P450 2C19. inhibition, % at 5 µM. P33261. CYP2C19 Supersomes, luciferin-H EGE luminescence, 30 min. 96,000 tested, 21% active;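 active means CYP2C19 inhibition above a set limit at 5 µM in the primary screen, cut at about 50% in these data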
DAT uptake mod – changed human dopamine transporter uptake under cocaine IC80; B-score at 10 µM; 110,000 tested, 1.3% active; LLC-PK1 hDAT cells, [14C]-dopamine uptake with cocaine IC80; actives deviate in either direction;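 active means Z score or B-score, a plate-position-corrected score, falls beyond the plate's 99.7% confidence bounds, in either direction; inactive means both scores lie inside the 99.7% bounds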
D1 mod – allosterically modulates the human D1 dopamine receptor; HEK293 D1, CRE-luciferase, dopamine EC30 potentiation; actives deviate in either direction; AID 641; 58,000 tested, 5.9% active; P21728; B-score at 10 µM;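 active means luminescence count or its row- and column-corrected plate score outside the 99.7% band of the plate's sample wells, on either side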
CYP2C9 inhib – blocks human cytochrome P450 2C9 | P11712 | CYP2C9 Supersomes, luciferin-H conversion, luminescence | inhibition, % at 5 µM | 96,000 tested, 20% active | AID 777;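 active means blocking of liver enzyme CYP2C9 beyond about 50% at 5 µM, limit read from the data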
Numbers stand for hits.

Results for CS(=O)(=O)N(CC(=O)NCc1cccnc1)Cc1ccc(Cl)cc1 ?
CYP2C9 act: inactive; CYP2C19 activ: inactive; CYP2C19 inh: 97; DAT uptake mod: inactive; D1 mod: inactive; CYP2C9 inhib: 54

Results for O=C(CN1C(=O)NC2(CCCC2)C1=O)Nc1ccccc1F ?
CYP2C9 act: 2.3; CYP2C19 activ: inactive; CYP2C19 inh: inactive; DAT uptake mod: inactive; CYP2C9 inhib: inactive

What do the screens show for `CCCn1nnc(NC(=O)c2cccc(OCc3ccccc3)c2)n1`?
CYP2C9 act: inactive; CYP2C19 activ: inactive; CYP2C19 inh: inactive; DAT uptake mod: inactive; CYP2C9 inhib: 61

What do the screens show for `COc1cc(S(=O)(=O)NC2CCCC2)c(OC)cc1Cl`?
CYP2C9 act: inactive; CYP2C19 activ: inactive; CYP2C19 inh: 99; DAT uptake mod: inactive; CYP2C9 inhib: inactive

How did COc1cc(NC(=O)C2CCCN(S(=O)(=O)c3ccc4c(c3)oc(=O)n4C)C2)cc(OC)c1 (stereo not given) do in these assays?
CYP2C9 act: inactive; CYP2C19 activ: inactive; CYP2C19 inh: inactive; DAT uptake mod: inactive; CYP2C9 inhib: inactive

Results for COCCCNCC(=O)c1c(N)n(Cc2ccccc2)c(=O)n(C)c1=O ?
CYP2C9 act: inactive; CYP2C19 activ: inactive; CYP2C19 inh: inactive; DAT uptake mod: inactive; CYP2C9 inhib: inactive

Results for Cc1nnsc1C(=O)Nc1ccc(Cl)cc1Cl ?
CYP2C9 act: inactive; CYP2C19 activ: inactive; CYP2C19 inh: inactive; DAT uptake mod: inactive; CYP2C9 inhib: inactive

What do the screens show for `Cn1c(=O)oc2cc(S(=O)(=O)NCCC(=O)NCCc3ccccc3)ccc21`?
CYP2C9 act: inactive; CYP2C19 activ: inactive; CYP2C19 inh: 71.8; DAT uptake mod: inactive; CYP2C9 inhib: inactive

How did CCOc1ccc(N2C(=O)CC(N3CCC(NC(=O)Nc4ccccc4)CC3)C2=O)cc1 (stereo not given) do in these assays?
CYP2C9 act: inactive; CYP2C19 activ: inactive; CYP2C19 inh: 90; DAT uptake mod: -2; D1 mod: inactive; CYP2C9 inhib: 59

What do the screens show for `COc1ccc(C(=O)CSc2nnc(-c3cccnc3)n2Cc2ccco2)cc1`?
CYP2C9 act: inactive; CYP2C19 activ: inactive; CYP2C19 inh: 53.3; DAT uptake mod: inactive; D1 mod: inactive; CYP2C9 inhib: 57.3

What do the screens show for `COC(=O)c1cc(C(=O)c2cccc(Cl)c2Cl)cn1C`?
CYP2C9 act: 2; CYP2C19 activ: inactive; CYP2C19 inh: 90; DAT uptake mod: inactive; CYP2C9 inhib: inactive

How did COc1cc(N2C(=O)NC3CC2(C)Oc2ccc(Br)cc23)cc(OC)c1OC (stereo not given) do in these assays?
D1 mod: inactive

What do the screens show for `Cn1c(=O)n(CC(=O)NC2CCCCC2)c(=O)c2ccccc21`?
CYP2C9 act: inactive; CYP2C19 activ: inactive; CYP2C19 inh: inactive; DAT uptake mod: inactive; D1 mod: inactive; CYP2C9 inhib: inactive

Results for CC(C)(C)C(=O)NCCN1CCN(C(=O)C(C)(C)C)CC1 ?
DAT uptake mod: inactive

Results for CCCCN(CCCC)C(=O)/C=C/c1cccc([N+](=O)[O-])c1 ?
CYP2C9 act: inactive; CYP2C19 activ: inactive; CYP2C19 inh: 72; DAT uptake mod: inactive; CYP2C9 inhib: 60

How did Cc1oc(-c2ccccc2Cl)cc1-c1nn2c(-c3ccco3)nnc2s1 do in these assays?
CYP2C9 act: inactive; CYP2C19 activ: inactive; CYP2C19 inh: inactive; D1 mod: inactive; CYP2C9 inhib: inactive

What do the screens show for `O=C(CCSCCC(=O)NCc1cccs1)NCc1cccs1`?
CYP2C9 act: inactive; CYP2C19 activ: inactive; CYP2C19 inh: inactive; DAT uptake mod: inactive; D1 mod: inactive; CYP2C9 inhib: 62

What do the screens show for `c1ccc(OCCSc2nnc3sc4ccccc4n23)cc1`?
CYP2C9 act: inactive; CYP2C19 activ: inactive; CYP2C19 inh: inactive; DAT uptake mod: inactive; D1 mod: -6; CYP2C9 inhib: inactive

Results for COCC(=O)NCCc1ccc(S(N)(=O)=O)cc1 ?
CYP2C9 act: inactive; CYP2C19 activ: inactive; CYP2C19 inh: inactive; DAT uptake mod: inactive; D1 mod: inactive; CYP2C9 inhib: inactive

Results for CCOC(=O)Cn1c(=O)c2c(nc(Br)n2Cc2ccccc2)n(C)c1=O ?
CYP2C9 act: inactive; CYP2C19 activ: inactive; CYP2C19 inh: inactive; D1 mod: inactive; CYP2C9 inhib: inactive

What do the screens show for `Cc1csc(NC(=O)CSc2nc3ccccc3s2)n1`?
CYP2C9 act: inactive; CYP2C19 activ: inactive; CYP2C19 inh: inactive; DAT uptake mod: inactive; CYP2C9 inhib: inactive

Results for Cc1cc2nc(-c3cccc(NC(=O)c4ccc(Br)o4)c3C)oc2cc1C ?
CYP2C9 act: inactive; CYP2C19 activ: inactive; CYP2C19 inh: inactive; DAT uptake mod: inactive; D1 mod: inactive; CYP2C9 inhib: 50

What do the screens show for `O=C(C1CCN(S(=O)(=O)c2cccc3nsnc23)CC1)N1CC=C(c2ccccc2)CC1`?
CYP2C9 act: inactive; CYP2C19 activ: inactive; CYP2C19 inh: inactive; DAT uptake mod: inactive; D1 mod: inactive; CYP2C9 inhib: inactive

What do the screens show for `CCCCOC(=O)Cn1c(=O)c2c(nc(Br)n2Cc2ccccc2)n(C)c1=O`?
CYP2C9 act: inactive; CYP2C19 activ: inactive; CYP2C19 inh: 89; DAT uptake mod: inactive; D1 mod: inactive; CYP2C9 inhib: 78

How did COC(=O)c1c(C)oc2c1cc(NS(=O)(=O)c1cccs1)c1ccccc12 do in these assays?
CYP2C9 act: inactive; CYP2C19 activ: inactive; CYP2C19 inh: 92; DAT uptake mod: inactive; CYP2C9 inhib: 95

How did COC(=O)[C@H](CCSC)NC(=O)N1CCN(c2cccc(C(F)(F)F)c2)CC1 do in these assays?
CYP2C9 act: inactive; CYP2C19 activ: inactive; CYP2C19 inh: inactive; DAT uptake mod: inactive; D1 mod: inactive; CYP2C9 inhib: inactive

What do the screens show for `O=C1CSC(c2nn(-c3ccccc3)cc2-c2cc3ccccc3oc2=O)N1Cc1ccco1` (stereo not given)?
CYP2C9 act: inactive; CYP2C19 activ: inactive; CYP2C19 inh: 55.3; DAT uptake mod: inactive; D1 mod: inactive; CYP2C9 inhib: 83.9

How did COc1ccc(-c2cc3nc4n(c(=O)c3s2)CCC4)cc1 do in these assays?
CYP2C9 act: inactive; CYP2C19 activ: inactive; CYP2C19 inh: 70; DAT uptake mod: inactive; D1 mod: -5.9; CYP2C9 inhib: 51

Results for CC1(C)Cc2ccccc2C(N)=C1C#N ?
CYP2C9 act: inactive; CYP2C19 activ: inactive; CYP2C19 inh: 94; DAT uptake mod: inactive; D1 mod: inactive; CYP2C9 inhib: 78

What do the screens show for `C=CCNC(=S)NNC(=O)c1ccccc1`?
CYP2C9 act: inactive; CYP2C19 activ: inactive; CYP2C19 inh: inactive; DAT uptake mod: inactive; CYP2C9 inhib: inactive

How did O=c1cc(C(Cl)(Cl)Cl)oc2c1ccc1ccccc12 do in these assays?
CYP2C9 act: inactive; CYP2C19 activ: inactive; CYP2C19 inh: 55.5; DAT uptake mod: inactive; CYP2C9 inhib: 64.6

Results for CCOC(=O)C1C(=O)CC(=O)CC1CC(C)SCC (stereo not given) ?
CYP2C9 act: inactive; CYP2C19 activ: inactive; CYP2C19 inh: inactive; DAT uptake mod: inactive; D1 mod: inactive; CYP2C9 inhib: inactive

What do the screens show for `Cc1ccc(/C=N/n2c(C)n[nH]c2=S)o1`?
CYP2C9 act: inactive; CYP2C19 activ: inactive; CYP2C19 inh: inactive; DAT uptake mod: inactive; CYP2C9 inhib: inactive
